Results as given in PubChem BioAssay AID1645879 (National Center for Advancing Translational Sciences (NCATS), 2021).
Records with an inconclusive call do not appear. Where a call stands in place of a potency, no number is given. Activity calls are given as the source filed them. Calls come from the whole dose curve; as a rule, active = well fitted inhibition curve with a large enough effect; inconclusive = small, poorly fitted or top-dose-only effect; inactive = no such curve, though single readings can be large or run the other way.

assay: Counterscreen qHTS assay for inhibitors of N-terminal methyltransferase 1 (NTMT1): SPKRIA Counterscreen Assay; settings: biochemical qHTS; series mostly up to 99.2 µM
How it was run: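 Luminescent SAH detection after 30 min room-temperature reaction with 1 uM SPKRIA, following 15 min compound preincubation. Percent inhibition, normalized to control, fitted by 4-parameter Hill equation.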

SMILES	Potency
C[C@]12CC[C@@H]3c4ccc(O)cc4CC[C@H]3[C@@H]1C[C@@H](O)[C@@H]2O	inactive
CCC1(C)CC(=O)NC1=O (stereo not given)	inactive
O=C(Nc1noc2ccccc12)c1c(F)cccc1F	inactive
Oc1cccc(Nc2nc(-c3ccccc3)nc3ccccc23)c1	20 µM (active)
COc1cc(C)c(/C=C/C(C)=C/C=C/C(C)=C/C(=O)O)c(C)c1C	inactive
c1cncc(-c2ccc3ncnc(NCc4cccs4)c3c2)c1	44.7 µM (active)
O=C(c1ccc(/C=C/c2n[nH]c3ccccc23)cc1)N1CCNCC1	inactive
Cc1cc2c(s1)c1cnn(Cc3cccc(C)c3F)c(=O)c1n2C	inactive
CNc1sc(-c2cccc3ccccc23)nc1C#N	inactive
COCCCNc1ncnc2onc(-c3ccc(F)cc3)c12	50.1 µM (active)
O=C(O)c1cccc(-c2noc(-c3ccccc3F)n2)c1	inactive
O=C(Nc1onc2c1CCCC2)c1ccccc1	inactive
COc1ccccc1C(=O)Nc1onc2c1CCCC2	inactive
NC(=O)C1CCN(c2nc(-c3cccc4ccccc34)cs2)CC1	inactive
Cc1cc(C)nc(NC(=S)N2CCN(c3ccncc3)CC2)c1	inactive
Cc1ccc(Nc2ncnc3c2cnn3-c2ccccc2)c(C)c1	7.94 µM (active)
Cc1nc(C)c(-c2ccc3ncnc(NCc4ncc[nH]4)c3c2)s1	44.7 µM (active)
O=C(Nc1ccc2c(c1)CCC2)Nc1nnc(-c2ccncc2)s1	inactive

SMILES	Potency
Cc1ccnc(NC(=S)N2CCNCC2)c1	inactive
CN1CCCN=C1/C=C/c1cccs1	inactive
Cc1cc2c(s1)c1cnn(Cc3ccc(C)c(F)c3)c(=O)c1n2C	inactive
O=c1c(-c2ccc(O)cc2)coc2cc(O)ccc12	inactive
Oc1cccc(Nc2cc(-c3ccccc3)ncn2)c1	39.8 µM (active)
CCc1cc(C(N)=S)ccn1	inactive
O=c1cc(-c2ccccc2)oc2ccccc12	112 µM (active)
CC(=O)Nc1sc2c(c1-c1nc3ccccc3s1)CNC2	inactive
COc1ccc(Nc2ncnc3sc4c(c23)CCCC4)cc1	20 µM (active)
Cc1cccc(C(=O)Nc2sc3c(c2C(=O)O)CCCC3)c1	50.1 µM (active)
CC(C)CCNc1ncnc2c1cnn2-c1cccc(Cl)c1	22.4 µM (active)
COc1ccc(C(=O)Nc2onc3c2CCCC3)cc1	inactive
O=c1[nH]cnc2nc[nH]c12	inactive
CN(C)C(=O)c1ccc(-c2cc[nH]c(=O)c2N)cc1	inactive
Cc1cccc(-n2cnc3cc(C(=O)NC4CCCC4)ccc32)c1	44.7 µM (active)
COc1ccc2[nH]c(S(=O)Cc3ncc(C)c(OC)c3C)nc2n1 (stereo not given)	inactive
COc1cccc(/C=C/c2nc(C#N)c(NCCN(C)C)o2)c1	inactive
